# The campaign covered roughly 360,000 compounds. About 4,500 (1.2%) were called active. Rule as the data show it: active = inhibition above about 30%; inactive = the rest. Only a selection was taken, and actives are over-represented in it overall.
# Assay: GDH-TPI coupling enzyme inhibitors, primary screen, artefact control for M. tuberculosis FBA inhibitor project, biochemical, absorbance, full deck (AID 588335);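 also: 0% = DMSO wells and 100% = wells lacking the enzyme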
# Details: GDH-TPI coupled enzyme counterscreen, NADH absorbance; at 4.8 µM; hits give high values
row,Compound,inhibition
1,CCOC(=O)c1cc2cc3ccccc3cc2oc1=O,38.1% (active)
2,O=C(N/N=C/c1ccc(O)cc1)/C(=C/c1ccc([N+](=O)[O-])cc1)NC(=O)c1ccccc1,39% (active)
3,OC(c1nnc(-c2ccccc2)o1)c1cccs1 (stereo not given),-12.3% (inactive)
4,Cc1cc(=O)oc(C)c1C(=O)NCc1ccc(F)cc1,16.2% (inactive)
5,N#CCC(=O)N/N=C/c1ccc(SCC(=O)Nc2ccccc2)o1,15.4% (inactive)
6,CN(C)CCCOc1ccc(-c2ccc3nccn3c2)cn1,6.19% (inactive)
7,O=C(COC(=O)/C=C/c1cn(-c2ccccc2)nc1-c1cccnc1)Nc1ccc(Cl)cc1Cl,-1.11% (inactive)
8,COc1cc(/C=N/NC(=O)c2ccc(N3CCCC3=O)cc2)ccc1O,43.2% (active)
9,C=CCN(c1ccc(C(=O)Nc2cc(C)cc(C)c2)cc1)S(C)(=O)=O,4.51% (inactive)
10,COc1cccc(NC(=O)COC(=O)/C=C/c2ccco2)c1,6.67% (inactive)
11,N#C/C(C(=S)Nc1ccccc1)=C1/NN=C(N2CCOCC2)N1c1ccccc1,6.29% (inactive)
12,CCCn1c(=S)[nH]c2ccc(C(F)(F)F)cc21,2.44% (inactive)
13,COc1ccc(Br)cc1CN(C)CC(=O)Nc1cc(Cl)cc(Cl)c1,-4.49% (inactive)
14,COCCNc1nc(N)c([N+](=O)[O-])c(NCCO)n1,26.7% (inactive)
15,CC/C(=N\NC(=O)c1ccccc1Cl)c1ccc(Br)s1,16.7% (inactive)
16,O=c1cccc(-c2ccc(Br)cc2)o1,17.6% (inactive)
17,Nc1ccc(-c2nnc(-c3ccc(-c4ccccc4)cc3)o2)cc1,49.1% (active)
18,Cc1cc(NC(=O)CN2C(=O)NC(C)(CCc3ccccc3)C2=O)no1 (stereo not given),-0.61% (inactive)
19,Cn1c(=O)n(C)c2cc(/C=N/NC(=O)c3cccc(Br)c3)ccc21,31.9% (active)
20,COc1ccccc1C(C)NC(=O)Cc1ccsc1 (stereo not given),6.79% (inactive)
21,CCOc1cc(C)ccc1OCc1nnc(SCC(=O)Nc2cccc(C(=O)O)c2)n1-c1ccccc1,5.71% (inactive)
22,CC1(C(=O)Nc2ccccc2Br)CCN1C(=O)CC1CC1 (stereo not given),-0.89% (inactive)
23,CCOC(=O)/C=c1\s/c(=C\c2ccccc2OC)c(=O)n1CC(=O)N1CCOCC1,33.3% (active)
24,COc1ccc(C2/C(=C(/O)c3ccc(OC(C)C)cc3)C(=O)C(=O)N2CCCN2CCOCC2)cc1 (stereo not given),11.5% (inactive)

row,Compound,inhibition
1,CCOC(=O)c1c(C)n(C)c2ccc(OC)c(NS(=O)(=O)CC)c12,2.65% (inactive)
2,CCOC(=O)c1cccnc1NC(=O)c1ccncc1,-7.37% (inactive)
3,O=Cc1cn(CCOc2ccc(F)cc2)c2ccccc12,7.08% (inactive)
4,CC1(C)CC(=O)C2=C(C1)Nc1cc(C(=O)c3ccccc3)ccc1NC2c1ccccn1 (stereo not given),32.1% (active)
5,COCCN(C(=O)c1ccccc1F)c1c(N)n(Cc2ccccc2)c(=O)[nH]c1=O,-6.6% (inactive)
6,Cc1ccc(/C=N/NC(=O)Cn2nc(C)c(Br)c2C)o1,5.47% (inactive)
7,CN1CCN(CCNC(=O)Nc2ccc([N+](=O)[O-])cc2)CC1,35.1% (active)
8,Cc1c(C(=O)OC(C)C)sc(NC(=O)c2cccnc2)c1C#N,20.9% (inactive)
9,CC(=CCOc1ccc2ccc(=O)oc2c1)C1=CC(=O)C(C)(C)O1,32.7% (active)
10,Cc1sc(NC(=O)C2=COCCO2)c(C#N)c1C,13.8% (inactive)
11,Cc1ccc(/C=N/NC(=O)COc2ccccc2-c2ccccc2)cc1,5.68% (inactive)
12,CC(=O)C1=C(O)C(=O)N(c2ccc(S(N)(=O)=O)cc2)C1c1ccccc1F (stereo not given),32.2% (active)
13,O=C(CN1C(=O)NC2(CCCCCC2)C1=O)Nc1ccc([N+](=O)[O-])cc1,22.4% (inactive)
14,CCn1c(O)c(N=NC(=O)c2cccc(S(=O)(=O)N3CCCCC3)c2)c2ccccc21,4.32% (inactive)
15,CCOC(=O)c1c(C)[nH]c(C)c1C(=O)CSc1nc(N)cc(N)n1,5.66% (inactive)
16,CCCCn1c(N)c(N2CCOCC2)c(=O)n(CC(=O)NCCc2ccccc2)c1=O,8.07% (inactive)
17,CCCn1nc(NS(=O)(=O)c2ccc(F)cc2)c2cc3ccccc3nc21,6.9% (inactive)
18,CCCCN1C(=O)c2ccc(C(=O)Nc3ccc(S(=O)(=O)N(C)C)cc3)cc2C1=O,2.95% (inactive)
19,Cc1cc(C)n(-c2nnc(C)n2NC(=O)c2cccc(Cl)c2)n1,-3.66% (inactive)
20,CC(C)(C)c1ccc(NC(=O)COC(=O)CCc2nc3ccccc3c(=O)[nH]2)cc1,3.69% (inactive)
21,NC(=O)CCC(NS(=O)(=O)c1ccc(Cl)cc1)C(=O)NCc1ccccc1Cl (stereo not given),5.93% (inactive)
22,CN(C)c1ccc(/C=N/NC(=O)C(O)c2ccc(Br)cc2)cc1 (stereo not given),30.4% (inactive)
23,O=C(COc1ccc2oc3c(c2c1)CCCC3)Nc1ccccn1,-3.77% (inactive)
24,NC(=O)Cn1cc(/C=N\NS(=O)(=O)c2ccccc2)c2ccccc21,8.87% (inactive)

row,Compound,inhibition
1,CCOc1ccc2[nH]c(C(=O)N/N=C/c3cccc(OC)c3OC)cc2c1,42.1% (active)
2,Cc1ccc(C)c(S(=O)(=O)N(C)c2ccc(OC(=O)C3CCN(C(=O)c4ccc(F)cc4)CC3)cc2)c1,-2.88% (inactive)
3,CC1(C(=O)NCc2ccc(F)c(F)c2)Cc2c(-c3ccc4c(c3)OCO4)ccnc2O1 (stereo not given),0% (inactive)
4,C=CCn1c(=NC(=O)c2cccs2)sc2cc(NC(C)=O)ccc21,31.8% (active)
5,COCCn1c(C)cc(C(=O)CN2c3cccc4cccc(c34)S2(=O)=O)c1C,3.51% (inactive)
6,Oc1oc(-c2ccccc2Br)nc1/C=N/c1ccccn1,15.5% (inactive)
7,Cc1cc(-c2ccccc2)nc(N2CCC(C(=O)NC34CC5CC(CC(C5)C3)C4)CC2)n1,-1.41% (inactive)
8,CCOc1cc2c(Cl)ncnc2c(OCC)c1OCC,2.46% (inactive)
9,C=CCN1C(=O)C(Cc2cccc(Cl)c2)S/C1=N/N=C/c1ccco1 (stereo not given),17.9% (inactive)
10,C[C@@H]1CN([C@H](C)CO)C(=O)c2cc(Br)cnc2O[C@@H]1CN(C)Cc1cncnc1,13.4% (inactive)
11,COc1cccc(-n2c(SCC(=O)NC3CCCCC3)nc3n[nH]c(C)c3c2=N)c1,0.37% (inactive)
12,CC(/C=N/NC(=O)c1cc(-c2ccc3ccccc3c2)n[nH]1)=C\c1ccco1,17% (inactive)
13,COc1ccc(CCNC(=O)COC(=O)Cc2cccc(F)c2)cc1,-8.97% (inactive)
14,O=C(Nc1ccccc1F)c1cc(S(=O)(=O)N2CCCCC2)cs1,-3.77% (inactive)
15,CCN(CC)CCCNC(=O)c1ccc2c(=O)n(Cc3ccc4c(c3)OCO4)c(=S)[nH]c2c1,3.66% (inactive)
16,CC(=O)Nc1cccc(C(=O)OCN2C(=O)c3ccccc3C2=O)c1,-2.41% (inactive)
17,O=C(N/N=C/c1ccoc1)c1ccc(Cl)cc1Cl,-4.38% (inactive)
18,O=C(O)CCn1c(O)c(C=C2N=c3ccccc3=N2)sc1=S,22.8% (inactive)
19,CCOC(=O)c1sc(NC(=O)CSc2n[nH]c(CC)n2)nc1C,-0.63% (inactive)
20,Brc1ccc(CN2CC[C@H]3C=CCc4cccc(c43)C2)cc1,6.9% (inactive)
21,CCN(CC(=O)NC(C)C)C(=O)c1cc(S(=O)(=O)N2CCCCC2)ccc1N1CCCCC1,2.16% (inactive)
22,CCN1C(=NCCc2cccnc2)N[C@@H](c2ccccc2)[C@H](C(=O)OC)[C@H]1C,-8.4% (inactive)
23,O=C(Cn1cc2c(n1)CCCCC2)NCCN1CCOCC1,-6.93% (inactive)
24,CCCN(c1ccc(C)cc1)c1nc(=O)c2cccnc2s1,8.86% (inactive)

row,Compound,inhibition
1,C/C(=N\NC(=O)C(N)=O)c1ccc2c(c1)OCCO2,0.63% (inactive)
2,O=C(CNC(=O)OCc1ccccc1)Oc1cc2oc(=O)cc(-c3ccccc3)c2cc1Cl,31.2% (active)
3,CCN(CC)C(=O)c1sc(NC(=O)c2ccco2)c(C#N)c1C,33.3% (active)
4,C/C(=N\NC(=O)c1cccnc1)c1ccc(-n2ccnc2)cc1,12.6% (inactive)
5,O=C(NCc1ccncc1)C(=O)NCC1OCCN1S(=O)(=O)c1ccc(Br)cc1 (stereo not given),3.11% (inactive)
6,O=C(c1cccs1)C1C(c2ccc(Br)cc2)NC(=S)NC1(O)C(F)(F)F (stereo not given),12.2% (inactive)
7,CCC1=C(OC(=O)N(CC)CC)N2C(=O)OC(=NCC3CC3)[C@]2(C)[C@H]2C1=CC[C@H]1C(=O)N(CC(=O)OC)C(=O)[C@H]12,9.36% (inactive)
8,CCOC(=O)c1c(N)sc2c1CCCC2=O,36% (active)
9,CC1(c2ccccc2)NC(=O)N(CC(=O)N2CC(=O)Nc3ccccc32)C1=O (stereo not given),-7.8% (inactive)
10,O=C1CN(C(=O)CN2C(=O)NC3(CCCCC3)C2=O)c2ccccc2N1,7.32% (inactive)
11,COc1ccc(S(=O)(=O)N2CCN(C(=O)c3cccs3)CC2)cc1OC,-5.51% (inactive)
12,C/C(=C\C(=O)c1cccnc1)Nc1ccc(C)c(C)c1,31.1% (active)
13,COCCCN(C(=S)Nc1c(C)cc(C)cc1C)C(C)c1ccncc1 (stereo not given),-1.1% (inactive)
14,Cc1cc(/C=N/NC(=O)CC2(C)OCCO2)c(C)n1-c1ccc(Cl)c(Cl)c1,0.72% (inactive)
15,Cc1c(O)c(C)c2c(c1O)C(=O)C[C@@H](c1ccccc1)O2,31% (active)
16,COc1cccc(C(=O)Nc2nnc(S(=O)(=O)N3CCOCC3)s2)c1,23.5% (inactive)
17,Cc1ccc(C(=O)N/C(=C/c2cccs2)C(=O)N2CCCCC2)cc1,1.16% (inactive)
18,COc1ccccc1Oc1ccc(N/C=C2/CCCC2=O)cc1,33.3% (active)
19,Cc1cccc(N2O[C@H]3C=CC2CCCC3)n1,-10.9% (inactive)
20,COc1cc(/C=C(/NC(=O)c2ccccc2)C(=O)Nc2cccc(O)c2)c([N+](=O)[O-])cc1OC,11.6% (inactive)
21,COc1cc2c(cc1OC)/C(=C/C(=O)c1ccc(NC(C)=O)cc1)NCC2,14% (inactive)
22,FC(F)(F)c1ccc2c3n(nc2c1)CCN=C3c1ccc(Cl)cc1,9.17% (inactive)
23,CCn1cc(/C=C(\NC(=O)c2ccc(C)cc2)C(=O)NCCN2CCOCC2)c2ccccc21,40.6% (active)

# — PubChem BioAssay AID588335 (The Scripps Research Institute Molecular Screening Center, 2011)
